The structures appear in SMILES notation. Records with an inconclusive call do not appear. The source made the active and inactive calls. Calls come from the whole dose curve; as a rule, active = well fitted curve in the direction sought with a large enough effect; inconclusive = small, poorly fitted or top-dose-only effect, or another doubt; inactive = no such curve, though single readings can be large; an effect the other way counts as inactive or inconclusive.

The nature of assay [1]: Quantitative High-Throughput drug screen in 47 multiple myeloma cell lines against the NCATS MIPE library collection: Karpas417_ECACC cell viability assay (AID 1918961). Note: potency is the fitted concentration of half-maximal effect. The following applies: Karpas417 myeloma viability, CellTiter-Glo ATP luminescence, 48 h; viability (% of DMSO): at 45.8 µM (top of the series). The method, boiled down: (§1)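 Myeloma cells (500 per well) were exposed to MIPE 4.0 compounds by pin transfer and incubated 48 hours at 37C, 5% CO2. Viability was read as ATP by CellTiter-Glo luminescence, normalised to DMSO (100%) and media-only (0%) wells.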
In general terms: ATP-based viability assays read luminescence as a measure of living cells.

The nature of assay [2]: Quantitative High-Throughput drug screen in 47 multiple myeloma cell lines against the NCATS MIPE library collection: JIM3_ECACC cell viability assay (AID 1918963; note: nearly all actives have a fitted effect of over 35% in size; note: potency is the fitted concentration of half-maximal effect). The essentials: (§2)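 CellTiter-Glo luminescence (ATP) after 48 h compound exposure, 37C/5% CO2; 500 cells/well; MIPE 4.0 approved/investigational drugs pinned in; DMSO = 100%, media only = 0% viability.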
Assay [3] in a line: Quantitative High-Throughput drug screen in 47 multiple myeloma cell lines against the NCATS MIPE library collection: JIM1_ECACC cell viability assay (AID 1918964; note: potency is the fitted concentration of half-maximal effect). The essentials:
as §2

Assay [4] is described as follows: Quantitative High-Throughput drug screen in 47 multiple myeloma cell lines against the NCATS MIPE library collection: INA6_PLB cell viability assay (AID 1918965; note: nearly all actives have a fitted effect of over 55% in size; note: potency is the fitted concentration of half-maximal effect). The essentials:
as §1

The nature of assay [5]: Quantitative High-Throughput drug screen in 47 multiple myeloma cell lines against the NCATS MIPE library collection: JJN3_DSMZ cell viability assay (AID 1918966; note: nearly all actives have a fitted effect of over 50% in size; note: potency is the fitted concentration of half-maximal effect). The method, boiled down:
as §2

A short description of assay [6]: Quantitative High-Throughput drug screen in 47 multiple myeloma cell lines against the NCATS MIPE library collection: H1112_PLB cell viability assay (AID 1918967; note: nearly all actives have a fitted effect of over 30% in size; note: potency is the fitted concentration of half-maximal effect). The method, boiled down:
as §2

The nature of assay [7]: Quantitative High-Throughput drug screen in 47 multiple myeloma cell lines against the NCATS MIPE library collection: Karpas25_ECACC cell viability assay (AID 1918968; note: nearly all actives have a fitted effect of over 35% in size; note: potency is the fitted concentration of half-maximal effect). The method, boiled down: as §2
The nature of assay [8]: Quantitative High-Throughput drug screen in 47 multiple myeloma cell lines against the NCATS MIPE library collection: KMS27_JCRB cell viability assay (AID 1918970). Note: nearly all actives have a fitted effect of over 30% in size. Note: potency is the fitted concentration of half-maximal effect. The following applies: KMS27 myeloma cells, CellTiter-Glo ATP viability, 48 h; viability (% of DMSO): at 45.8 µM (top of the series). The method, boiled down: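 Luminescent ATP read-out (CellTiter-Glo, 5 min at room temperature) after 48 h compound exposure of 500 KMS27_JCRB cells per well; DMSO wells define full viability and media-only wells zero.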

Assay [9] in a line: Quantitative High-Throughput drug screen in 47 multiple myeloma cell lines against the NCATS MIPE library collection: KMS12BM_JCRB cell viability assay (AID 1918971). Note: nearly all actives have a fitted effect of over 35% in size. Note: potency is the fitted concentration of half-maximal effect. The essentials:
(§3)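 Approved and investigational drugs from MIPE 4.0 were added by pin tool to 500 cells per well. After 48 hours at 37C, ATP-based CellTiter-Glo luminescence indicated remaining viability.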

Assay [10] can be described thus: Quantitative High-Throughput drug screen in 47 multiple myeloma cell lines against the NCATS MIPE library collection: KMS12PE_JCRB cell viability assay (AID 1918972). Note: nearly all actives have a fitted effect of over 30% in size. Note: potency is the fitted concentration of half-maximal effect. The essentials: as §1
Assay [11] can be described thus: Quantitative High-Throughput drug screen in 47 multiple myeloma cell lines against the NCATS MIPE library collection: KMS20_JCRB cell viability assay (AID 1918973). Note: nearly all actives have a fitted effect of over 45% in size. Note: potency is the fitted concentration of half-maximal effect. The method, boiled down:
as §2

Assay [12] in a line: Quantitative High-Throughput drug screen in 47 multiple myeloma cell lines against the NCATS MIPE library collection: KMS26_JCRB cell viability assay (AID 1918975). Note: nearly all actives have a fitted effect of over 45% in size. Note: potency is the fitted concentration of half-maximal effect. The essentials: as §3
Assay [13] in a line: Quantitative High-Throughput drug screen in 47 multiple myeloma cell lines against the NCATS MIPE library collection: MMM1_PLB cell viability assay (AID 1918976). Note: nearly all actives have a fitted effect of over 35% in size. Note: potency is the fitted concentration of half-maximal effect. The method, boiled down:
(§4)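 Myeloma cells (500/well) treated with MIPE 4.0 compounds for 48 h at 37 °C, 5% CO2. Viability read as ATP via CellTiter-Glo luminescence after 5 min at RT; DMSO-only wells = 100%, media-only = 0% viability.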

Assay [14] can be described thus: Quantitative High-Throughput drug screen in 47 multiple myeloma cell lines against the NCATS MIPE library collection: NCIH929_DSMZ cell viability assay (AID 1918978). Note: nearly all actives have a fitted effect of over 35% in size. Note: potency is the fitted concentration of half-maximal effect. The method, boiled down: as §4
Assay [15] can be described thus: Quantitative High-Throughput drug screen in 47 multiple myeloma cell lines against the NCATS MIPE library collection: MM1S_ATCC cell viability assay (AID 1918980). Note: nearly all actives have a fitted effect of over 45% in size. Note: potency is the fitted concentration of half-maximal effect. The method, boiled down: as §4
A short description of assay [16]: Quantitative High-Throughput drug screen in 47 multiple myeloma cell lines against the NCATS MIPE library collection: MM1R_ATCC cell viability assay (AID 1918981). Note: nearly all actives have a fitted effect of over 35% in size. Note: potency is the fitted concentration of half-maximal effect. The method, boiled down:
as §4

The nature of assay [17]: Quantitative High-Throughput drug screen in 47 multiple myeloma cell lines against the NCATS MIPE library collection: KHM11_PLB cell viability assay (AID 1918962). The method, boiled down:
as §2

Assay [18] in a line: Quantitative High-Throughput drug screen in 47 multiple myeloma cell lines against the NCATS MIPE library collection: MOLP8_DSMZ cell viability assay (AID 1918977). Note: nearly all actives have a fitted effect of over 45% in size. The method, boiled down: as §4
Assay [19] in a line: Quantitative High-Throughput drug screen in 47 multiple myeloma cell lines against the NCATS MIPE library collection: OCIMY1_PLB cell viability assay (AID 1918979). Note: nearly all actives have a fitted effect of over 35% in size. Note: potency is the fitted concentration of half-maximal effect. The essentials:
as §4

As for `C#CCC(Cc1cnc2nc(N)nc(N)c2n1)c1ccc(C(=O)N[C@@H](CCC(=O)O)C(=O)O)cc1` (some centres not stated), the Potency result in assay [1], in assay [3], in assay [8], in assay [9], in [10] and in [11] was “inactive” each time. Also, the Potency result in assay [13] is “inactive”. Besides, the Potency in assay [2] was 0.0469 µM (active); in assay [4], 0.0935 µM (active); in assay [5], 0.0662 µM (active); in assay [6], 0.132 µM (active); in assay [7] it was 11.8 µM (active); in assay [12], 0.105 µM (active). The Potency in assay [14] was 0.118 µM (active); in assay [15], 0.0187 µM (active); in [16], 0.0118 µM (active).

For the molecule `O=C1CSC(=O)N1C(CCc1ccncc1)COc1ccc(-c2cccc([N+](=O)[O-])c2)cc1` (configuration not stated), the Potency in assay [1] is 0.0469 µM (active); in assay [17] it was 10.5 µM (active); in assay [4] it was 5.9 µM (active); in [5] it was 18.7 µM (active); in [6] it was 7.43 µM (active); in assay [7], 2.64 µM (active). For the same molecule, the Potency in assay [11] is 10.5 µM (active); in assay [12] it was 4.18 µM (active); in [13] it was 4.18 µM (active); in [14], 18.7 µM (active); in [15], 0.935 µM (active); in assay [16], 2.35 µM (active). For the same molecule, the Potency result in assay [3], in assay [8] and in assay [10] was “inactive” in each case.

Consider `COc1cc(C[C@@H](CO)[C@H](CO)Cc2ccc(O)c(OC)c2)ccc1O`, for which the Potency in assay [1] is 5.9 µM (active); in [17], 1.18 µM (active); in [2], 2.64 µM (active); in assay [4], 1.18 µM (active); in assay [7], 0.418 µM (active); in assay [8], 2.96 µM (active). In addition, the Potency in [10] was 3.72 µM (active); in [11], 0.526 µM (active); in assay [12], 1.32 µM (active); in assay [14], 0.59 µM (active); in [16] it was 1.32 µM (active).

Consider `COc1ccc(C(C)=O)c(O)c1`, for which the Potency is 0.418 µM (active) in assay [1] and 4.69 µM (active) in assay [15]. Further, the Potency entry in assay [2], in assay [3], in assay [4], in [5], in assay [6] and in [10] was “inactive” throughout. Further, the Potency entry in assay [11], in assay [18], in assay [14] and in [19] was “inactive” throughout.

As to `CC(C=CC1=C(C)CCCC1(C)C)=CC=CC(C)=CC(=O)Nc1ccc(O)cc1`, the Potency in assay [1] was 4.29 µM (active); in assay [17], 17.1 µM (active); in [2] it was 5.4 µM (active); in [4], 13.6 µM (active); in assay [5], 21.5 µM (active); in assay [6], 19.1 µM (active). Further, the Potency was 12.1 µM (active) in assay [7]; 8.55 µM (active) in assay [8]; 17.1 µM (active) in [9]; 3.82 µM (active) in assay [10]; 15.2 µM (active) in assay [11]; 19.1 µM (active) in assay [12]. Also, the Potency in [13] is 21.5 µM (active); in assay [14], 21.5 µM (active); in [19] it was 21.5 µM (active); in assay [15], 48.1 µM (active); in assay [16], 17.1 µM (active).

`O=C(CN1C(=O)C2(CCCC2)NC[C@H]1c1cc(F)cc(F)c1)Nc1ccc2c(c1)C[C@@]1(C2)C(=O)Nc2ncccc21`: the Potency result in [1], in assay [2], in [4], in assay [6], in [7] and in assay [9] was “inactive” each time. The Potency result in assay [12], in assay [14], in assay [15] and in assay [16] was “inactive” in each case. In addition, the Potency in assay [3] was 18.7 µM (active).
